Bioassay records from PubChem BioAssay.
Shown are actives, neighbours in structure and some others; about 0.89% of the full set was active somewhere.
MEP2-GFP yeast: modulators of TOR pathway MEP2-GFP in S. cerevisiae. AID 2016. 330,000 tested, 0.51% active. GFP response vs DMSO, % at 10 µM. S. cerevisiae MEP2-GFP strain, flow cytometry GFP, 3 h; 100% = DMSO control level;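 active means GFP response versus DMSO above a set limit, roughly screen mean plus 3 SD, cut at about 180% in these data; inconclusive means fewer than 70 cells counted for a yeast strain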;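 further: median GFP fluorescence of the barcode-gated MEP2-GFP cells per well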
LAP4 TOR yeast: modulators of TOR pathway LAP4-GFP in S. cerevisiae; AID 2023; GFP response vs DMSO, % at 10 µM; 320,000 tested, 0.34% active; S. cerevisiae LAP4-GFP multiplex, flow cytometry GFP, 3 h; median GFP as percent of DMSO wells;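 active means GFP response vs DMSO above a set limit, about the screen mean plus 3 SD, cut at about 150% in these data; inconclusive means under 70 cell events counted for the yeast strain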
RPL19A TOR yeast: modulators of TOR pathway RPL19A-GFP in S. cerevisiae | S. cerevisiae RPL19A-GFP strain, flow cytometry, 3 h; active compounds read low | percent response vs DMSO, % at 10 µM | 330,000 tested, 0.3% active;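 active means percent response vs DMSO below 50%; inconclusive means fewer than 70 events counted for the yeast strain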;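 further: median channel GFP fluorescence of the barcoded RPL19A-GFP strain; ratio of sample median GFP to plate DMSO average so 100% = DMSO; lower means less RPL19A-GFP as with rapamycin TOR inhibition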
CIT2 TOR yeast: yeast TOR pathway CIT2-GFP modulation; S. cerevisiae CIT2-GFP strain, flow cytometry, 3 h; 100 means same as DMSO wells; GFP response vs DMSO, % at 10 µM; 320,000 tested, 0.065% active; AID 2029;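 active means GFP response relative to DMSO above a set limit, near the screen mean plus 3 SD, cut at about 150% in these data; inconclusive means Fewer than 70 cells measured for a yeast strain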;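 further: ratio of well median GFP fluorescence to mean of DMSO wells on the plate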
AGP1 TOR yeast: modulators of TOR pathway AGP1-GFP in S. cerevisiae. AID 2066. 320,000 tested, 0.02% active. GFP response vs DMSO, % at 10 µM. S. cerevisiae AGP1-GFP multiplex flow cytometry, 3 h; GFP as percent of DMSO wells;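 active means GFP response relative to DMSO above a set limit, near screen average plus 3 SD, cut at about 150% in these data; inconclusive means fewer than 70 cells counted for the yeast strain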;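 further: median GFP channel fluorescence of the gated AGP1 strain per well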
The depositor's hits bear a star; [ ] = another dose, or the depositor's remark.

What do the screens show for `Cc1ccc(Cl)cc1NC(=O)Cn1cc(C(F)(F)F)cc(Cl)c1=O`?
MEP2-GFP yeast: 95; LAP4 TOR yeast: 90; RPL19A TOR yeast: 99; CIT2 TOR yeast: 95; AGP1 TOR yeast: 93

What do the screens show for `O=C(O)c1cccc(N=NN2CCOCC2)c1`?
MEP2-GFP yeast: 96; LAP4 TOR yeast: 100; RPL19A TOR yeast: 97; CIT2 TOR yeast: 101; AGP1 TOR yeast: 104

Results for CCCCc1nnc(NC(=O)CCS(=O)(=O)c2ccc(Cl)cc2)s1 ?
MEP2-GFP yeast: 93; LAP4 TOR yeast: 93; RPL19A TOR yeast: 90; CIT2 TOR yeast: 96; AGP1 TOR yeast: 91

How did O=C(NCCc1ccccc1)C(c1ccc(F)cc1)N(C(=O)c1csnn1)C1CC1 (stereo not given) do in these assays?
MEP2-GFP yeast: 201*[may fluoresce violet]; LAP4 TOR yeast: 57; RPL19A TOR yeast: 28*[may fluoresce violet]; CIT2 TOR yeast: inconclusive; AGP1 TOR yeast: inconclusive

What do the screens show for `CC(=O)Nc1ccc(C(=O)NNC(=O)CCc2ccccc2)cc1`?
MEP2-GFP yeast: 250*[may fluoresce violet]; LAP4 TOR yeast: 111; RPL19A TOR yeast: 43*[may fluoresce violet]; CIT2 TOR yeast: inconclusive; AGP1 TOR yeast: 25

How did O=C(Nc1ccc(F)cc1)c1nc[nH]c1C(=O)Nc1ccc([N+](=O)[O-])cc1 do in these assays?
MEP2-GFP yeast: 98; LAP4 TOR yeast: 89; RPL19A TOR yeast: 100; CIT2 TOR yeast: 101; AGP1 TOR yeast: 94

How did CCC(C)N(C(=O)COC(=O)C1CCN(S(=O)(=O)c2ccc(C)c(C)c2)CC1)C1CCS(=O)(=O)C1 (stereo not given) do in these assays?
MEP2-GFP yeast: 104; LAP4 TOR yeast: 95; RPL19A TOR yeast: 96; CIT2 TOR yeast: 100; AGP1 TOR yeast: 101

How did CCOC(=O)C(=O)c1cn(C2OCC(OC(C)=O)C(OC(C)=O)C2OC(C)=O)c2ccccc12 (stereo not given) do in these assays?
MEP2-GFP yeast: 174; LAP4 TOR yeast: 92; RPL19A TOR yeast: 43*[may fluoresce violet]; CIT2 TOR yeast: inconclusive; AGP1 TOR yeast: 20

Results for O=C(COc1ccccc1[N+](=O)[O-])Nc1ccc(Br)cc1 ?
MEP2-GFP yeast: 605*[may fluoresce violet]; LAP4 TOR yeast: 89; RPL19A TOR yeast: 56; CIT2 TOR yeast: inconclusive; AGP1 TOR yeast: 21

Results for O=C(c1cc(-c2ccc(O)cc2)on1)N1CCc2ccccc2C1 ?
MEP2-GFP yeast: 98; LAP4 TOR yeast: 111; RPL19A TOR yeast: 93; CIT2 TOR yeast: 92; AGP1 TOR yeast: 98

What do the screens show for `O=C(O)CN1C(=O)/C(=C\c2cccc(OC(=O)c3ccco3)c2)SC1=S`?
MEP2-GFP yeast: 103; LAP4 TOR yeast: 102; RPL19A TOR yeast: 100; CIT2 TOR yeast: 91; AGP1 TOR yeast: 95

Results for N#Cc1c(Cl)c(Cl)c2nnc(-c3ccc(Br)cc3)n2c1Cl ?
MEP2-GFP yeast: 94; LAP4 TOR yeast: 191*; RPL19A TOR yeast: 91; CIT2 TOR yeast: 86; AGP1 TOR yeast: 79

How did COc1ccc(N=c2oc3cc(O)ccc3cc2C(=O)NCC2CCCO2)cc1 (stereo not given) do in these assays?
MEP2-GFP yeast: 101; LAP4 TOR yeast: 101; RPL19A TOR yeast: 102; CIT2 TOR yeast: 107; AGP1 TOR yeast: 106

What do the screens show for `Cc1cc(-c2nnc(SCc3ccccn3)o2)no1`?
MEP2-GFP yeast: 92; LAP4 TOR yeast: 88; RPL19A TOR yeast: 104; CIT2 TOR yeast: 62; AGP1 TOR yeast: 70

How did CN1C=CC=C/C1=C1\SC(=S)N(N)C1=O do in these assays?
MEP2-GFP yeast: 293*[may fluoresce violet]; LAP4 TOR yeast: 68; RPL19A TOR yeast: 44*[may fluoresce violet]; CIT2 TOR yeast: inconclusive; AGP1 TOR yeast: inconclusive

Results for CC1CCN(C(=O)COc2ncnc3ccccc23)CC1 ?
MEP2-GFP yeast: 289*[may fluoresce violet]; LAP4 TOR yeast: 74; RPL19A TOR yeast: 46*[may fluoresce violet]; CIT2 TOR yeast: inconclusive; AGP1 TOR yeast: inconclusive

Results for O=C(Nc1ccc(F)cc1)c1sc(Cl)nc1-c1ccccc1 ?
MEP2-GFP yeast: 105; LAP4 TOR yeast: 98; RPL19A TOR yeast: 103; CIT2 TOR yeast: 97; AGP1 TOR yeast: 102

What do the screens show for `O=C(NCc1ccncc1)c1cc(-c2ccc(Cl)cc2)oc1C(F)(F)F`?
MEP2-GFP yeast: 94; LAP4 TOR yeast: 109; RPL19A TOR yeast: 91; CIT2 TOR yeast: 95; AGP1 TOR yeast: 101

Results for O=C(COc1nnc2ccccn12)N1CCN(S(=O)(=O)c2ccccc2)CC1 ?
MEP2-GFP yeast: 94; LAP4 TOR yeast: 96; RPL19A TOR yeast: 99; CIT2 TOR yeast: 84; AGP1 TOR yeast: 96

Results for Cc1nc2nc(SCC(=O)NCCCN3CCCC3)nn2c(C)c1Cc1ccccc1Cl ?
MEP2-GFP yeast: 113; LAP4 TOR yeast: 94; RPL19A TOR yeast: 100; CIT2 TOR yeast: 100; AGP1 TOR yeast: 99

Results for COc1ccc(C(=O)Oc2ccc(/C=N/NC(=O)c3ccccc3OC)cc2[N+](=O)[O-])cc1 ?
MEP2-GFP yeast: 195*; LAP4 TOR yeast: 117; RPL19A TOR yeast: 102; CIT2 TOR yeast: 105; AGP1 TOR yeast: 100

How did Cc1cc(C)c2sc(NC(=O)c3ccc([N+](=O)[O-])o3)nc2c1 do in these assays?
MEP2-GFP yeast: 156; LAP4 TOR yeast: 194*[may fluoresce violet]; RPL19A TOR yeast: 94; CIT2 TOR yeast: inconclusive; AGP1 TOR yeast: 18

How did O=C(NCCc1ccccc1)C(c1ccccc1F)N(C(=O)c1csnn1)C1CC1 (stereo not given) do in these assays?
MEP2-GFP yeast: 217*[may fluoresce violet]; LAP4 TOR yeast: 62; RPL19A TOR yeast: 38*[may fluoresce violet]; CIT2 TOR yeast: inconclusive; AGP1 TOR yeast: inconclusive

How did Cc1cc(NC(=O)Cn2cc(C(F)(F)F)cc(Cl)c2=O)no1 do in these assays?
MEP2-GFP yeast: 224*[may fluoresce violet]; LAP4 TOR yeast: 92; RPL19A TOR yeast: 62; CIT2 TOR yeast: inconclusive; AGP1 TOR yeast: 20

How did O=C(Nc1ccc(CN2CCOCC2)cc1)c1ccccc1F do in these assays?
MEP2-GFP yeast: 172; LAP4 TOR yeast: 105; RPL19A TOR yeast: 41*[may fluoresce violet]; CIT2 TOR yeast: inconclusive; AGP1 TOR yeast: 26

What do the screens show for `CC(NC(=O)C12CC3CC(CC(C3)C1)C2)C(=O)NN=Cc1ccc([N+](=O)[O-])o1` (stereo not given)?
MEP2-GFP yeast: 106; LAP4 TOR yeast: 107; RPL19A TOR yeast: 100; CIT2 TOR yeast: 99; AGP1 TOR yeast: 96

What do the screens show for `CC1C2(C)OCC(C#N)(C(=N)O2)C1(C#N)C#N` (stereo not given)?
MEP2-GFP yeast: 245*[may fluoresce violet]; LAP4 TOR yeast: 82; RPL19A TOR yeast: 52; CIT2 TOR yeast: inconclusive; AGP1 TOR yeast: inconclusive

Results for CC(=O)N/N=C/c1cc(C(C)(C)C)cc(/C=N/NC(C)=O)c1O ?
MEP2-GFP yeast: 395*[may fluoresce violet]; LAP4 TOR yeast: 291*[may fluoresce violet]; RPL19A TOR yeast: 123; CIT2 TOR yeast: inconclusive; AGP1 TOR yeast: 49

What do the screens show for `CC(=O)N1CCc2ccc(NC(=O)c3c(-c4c(Cl)cccc4Cl)noc3C)cc21`?
MEP2-GFP yeast: 93; LAP4 TOR yeast: 107; RPL19A TOR yeast: 94; CIT2 TOR yeast: 95; AGP1 TOR yeast: 101

What do the screens show for `O=C(OCc1cc(Cl)ccc1OC(F)F)c1ccc([N+](=O)[O-])o1`?
MEP2-GFP yeast: 93; LAP4 TOR yeast: 157*; RPL19A TOR yeast: 97; CIT2 TOR yeast: 76; AGP1 TOR yeast: 85
